SRC3 TRFRET art: TR-FRET artefact, counter-screen to PPARgamma/SRC-3 agonist assay; PPARgamma/SRC-3 format; active compounds read high; TR-FRET ratio at 8 µM; 99,000 compounds, 0.39% hits
PPARg SRC-1 ag: agonists of human PPARgamma SRC-1 coactivator recruitment; PPARgamma-SRC-1 coactivator recruitment biochemical assay; activation, % at 8 µM; 200,000 compounds, 0.41% hits; AID 631; in the data active = activation above about 19%
Target sequence (P37231 whole entry, looked up): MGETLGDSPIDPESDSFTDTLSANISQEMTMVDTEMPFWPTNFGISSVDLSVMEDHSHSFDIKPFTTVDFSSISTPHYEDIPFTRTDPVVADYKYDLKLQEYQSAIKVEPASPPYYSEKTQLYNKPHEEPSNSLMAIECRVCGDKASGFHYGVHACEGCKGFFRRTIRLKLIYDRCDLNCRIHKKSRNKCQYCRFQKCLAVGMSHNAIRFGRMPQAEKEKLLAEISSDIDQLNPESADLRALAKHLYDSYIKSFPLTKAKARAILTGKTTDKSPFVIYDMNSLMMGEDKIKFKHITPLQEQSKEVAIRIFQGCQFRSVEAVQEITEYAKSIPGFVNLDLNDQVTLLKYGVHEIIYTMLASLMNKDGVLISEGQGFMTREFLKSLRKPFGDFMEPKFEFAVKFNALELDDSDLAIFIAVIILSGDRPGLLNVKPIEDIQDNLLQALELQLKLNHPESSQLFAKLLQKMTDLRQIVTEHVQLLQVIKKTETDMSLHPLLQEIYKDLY
PPARg SRC3 recr: PPARgamma-driven SRC-3 recruitment agonism | P37231 | biochemical PPARgamma/SRC-3 coactivator recruitment assay | activation, % at 8 µM | 200,000 compounds, 0.26% hits; in the data active = activation above about 23%
PPARg SRC-2 ag: PPARgamma-driven SRC-2 recruitment agonism; 200,000 compounds, 0.34% hits; P37231; activation, % at 8 µM; AID 1032; PPARgamma LBD-SRC-2 recruitment, biochemical; in the data active = activation above about 22%
TR-FRET SRC-2 ct: TR-FRET artefact, counter-screen to PPARgamma/SRC-2 agonist assay | AID 1049 | 200,000 compounds, 0.4% hits | active compounds read high | TR-FRET ratio at 8 µM
SRC1 TRFRET art: counter-screen for PPARgamma SRC-1 recruitment agonists: TR-FRET artefact. TR-FRET detection artefact counter-screen, emission ratio; active compounds read high. TR-FRET ratio at 8 µM. 99,000 compounds, 0.34% hits. AID 1051; in the data active = TR-FRET ratio above about 2300
A number is an active result; i = inactive; nt = not tested or not shown. Compounds with a hit are over-represented: about 0.9% of the library has one in this group of screens. Cut-off read from the data, not from the text of the source, unless noted: active = TR-FRET ratio above about 2000; inactive = the rest.

SMILES	SRC3 TRFRET art	PPARg SRC-1 ag	PPARg SRC3 recr	PPARg SRC-2 ag	TR-FRET SRC-2 ct	SRC1 TRFRET art
O=C(Nc1nc2c(cc3c4c(cccc42)CC3)s1)c1ccccc1Cl	2115	i	i	i	1981	i
CCn1c(CCNC(=O)c2ccccc2Cl)n[nH]c1=S	nt	i	i	i	i	nt
Cc1cccc(Cn2cc(SCC(=O)Nc3nccs3)c3ccccc32)c1	nt	i	i	i	i	nt
Cc1sc(NC(=O)Cc2ccc3c(c2)OCO3)nc1-c1ccc2c(c1)CCN2C(=O)c1ccc(F)cc1	2623	i	i	i	i	i
CCN(CC)S(=O)(=O)c1cc(NC(=O)c2ccc(Br)s2)ccc1C	i	i	i	i	i	2789
O=C(CCCCCn1c(=S)[nH]c2cc3c(cc2c1=O)OCO3)N1CCN(Cc2ccccc2)CC1	nt	i	i	i	i	nt
Cc1cccc(-c2nnc(SCC#N)n2-c2cccc(Cl)c2)c1	nt	i	i	i	i	nt
CN(C)S(=O)(=O)c1ccc(C(=O)Nc2nc(-c3cccs3)cs2)cc1	nt	i	i	i	i	nt
Cc1cc(NC(=O)CN2C(=O)NC3(CCC(C)CC3)C2=O)no1 (stereo not drawn)	i	i	i	22	i	i
CN(CC1CCCO1)S(=O)(=O)c1ccc(C(=O)Nc2nc3cc4c(cc3s2)OCO4)cc1 (stereo not drawn)	nt	i	i	23	i	nt
COc1ccc([N+](=O)[O-])cc1NC(=S)NC(NC(=O)C(c1ccccc1)c1ccccc1)C(Cl)(Cl)Cl (stereo not drawn)	nt	i	i	i	2107	nt
Cc1ccccc1OCc1nc2ccccc2[nH]1	i	i	i	i	i	i
Cc1ccc(S(=O)(=O)N2CCCN(c3nc4cc(C)ccc4cc3C#N)CC2)cc1	nt	i	i	i	3009	nt
C=CCN(CC=C)C(=O)c1ccc(OC2CCN(Cc3ccccn3)CC2)cc1	i	i	i	i	i	i
O=C1CCCN1CCCNC(=S)Nc1ccc(F)cc1	i	i	i	i	i	i
O=C1COC(c2ccccc2)C2CCCCN12 (stereo not drawn)	i	i	i	i	i	i
CCn1cc(S(=O)(=O)Nc2ccccc2C(F)(F)F)cn1	i	i	i	22.6	i	i
CCOC(=O)c1sc(-c2ccc(Br)cc2)cc1N	nt	i	i	i	i	nt
CC12CN(C(=S)Nc3ccccc3)CC(C)(CN(C(=S)Nc3ccccc3)C1)C2=O	i	i	i	i	i	i
CCN(CC)c1ccc(/C=C(/C#N)c2nc3ccc(C)cc3[nH]2)c(OC(C)C)c1	nt	i	i	i	i	nt
O=c1c(Cl)c(Nc2cccc(Cl)c2)cnn1-c1nc2ccccc2s1	2400	i	i	i	2092	i
CC(C)OCCCNC(=O)c1ccc2c(c1)ncn2C1CCCC1	i	i	i	i	i	i
NCCCNC(=O)c1ccc(/C=N/O)nc1	i	i	i	i	i	i
CCSc1nnc(NC(=O)[C@@H](NC(=O)c2ccc(C(C)(C)C)cc2)C(C)C)s1	i	i	i	i	i	i
CCCCNC(=O)CSc1nc2ccccc2c(=O)n1Cc1ccc2c(c1)OCO2	nt	i	i	190.0	5232	nt
SMILES	SRC3 TRFRET art	PPARg SRC-1 ag	PPARg SRC3 recr	PPARg SRC-2 ag	TR-FRET SRC-2 ct	SRC1 TRFRET art
CCC(=O)Oc1ccc2ccccc2c1CNC(=O)c1ccccc1	i	i	i	i	i	i
CCc1ccc(C2CC(=O)N3CN(c4ccccc4)CSC3=C2C#N)cc1 (stereo not drawn)	nt	i	i	i	i	nt
COc1cc(OC)cc(-c2nnc(SCC(=O)N(Cc3ccccc3)C(C)(C)C)o2)c1	nt	i	i	23	i	nt
Cc1oc(-c2cccc(Cl)c2)nc1CN1CCC(C(=O)N2CCN(c3ccccc3F)CC2)CC1	i	i	i	i	i	2346
Cc1ccc(CN2CCN(Cc3ccc(OC(C)C)cc3)CC2CCO)o1 (stereo not drawn)	i	i	i	i	i	i
Cc1ccccc1SCCNC(=O)c1ccccc1Br	i	i	i	i	i	i
CCN(CC)c1ccc(N=Cc2ccc(N(CC)CC)cc2O)cc1	nt	i	41.2	27.4	i	nt
CCn1c(=O)c(=O)[nH]c2cc(C(=O)NC3CC3)ccc21	i	i	i	i	i	i
Cc1cc2nc(-c3ccc(SCc4ccc(C#N)cc4)nc3)[nH]c2cc1C	nt	i	i	i	2209	nt
O=C(Nc1nc2c(ccc3ccccc32)s1)c1cc([N+](=O)[O-])ccc1N1CCOCC1	i	i	i	i	i	i
N#C/C(=C\c1ccc(N2CCOCC2)c([N+](=O)[O-])c1)c1nc2ccccc2[nH]1	i	i	i	i	i	i
Cc1ccc2cc(C#N)c(N3CCCN(C(=O)C4CCCO4)CC3)nc2c1 (stereo not drawn)	nt	i	i	i	i	nt
COC(=O)Cc1ccc(NC(=O)c2ccccc2Br)cc1	i	i	i	i	i	i
COc1ccc(-n2c(SCCC#N)nnc2-c2cc(Cl)ccc2OC)cc1Cl	nt	i	i	i	2116	nt
O=[N+]([O-])c1ccc(COc2cccc(CNc3ccc(F)cc3)c2)cc1	i	i	i	i	i	i
O=C(COC(=O)c1sc2ccccc2c1Cl)Nc1ncc(Cl)cc1Cl	i	i	i	34	2187	i
O=C(Cc1cccs1)Nc1ccc(-c2nnc(-c3ccccc3)o2)cc1	nt	21	i	i	i	nt
O=C(Nc1cccc(NS(=O)(=O)c2ccc(S(=O)(=O)NC3CC3)cc2)c1)c1ccccn1	nt	23	i	i	i	nt
COC(=O)c1c(NC(=O)COC(=O)c2ccc(C)s2)sc2c1CCCCC2	i	i	i	i	i	i
Cc1cc(NC(=O)COC(=O)[C@H](Cc2c[nH]c3ccccc23)NC(=O)c2ccc(F)cc2)no1	nt	i	i	i	i	nt
Fc1ccc(-c2n[nH]c(=S)n2-c2ccc3c(c2)OCCO3)cc1	2239	i	i	i	1992	2494
CN(C)c1ncc(C2=C(Cl)C(=O)C(N3CCCC3)=C(Cl)C2=O)s1	nt	25.6	i	i	i	nt
CCOC(=O)/C(C#N)=C\N(C)C	nt	i	i	i	i	nt
CN1CCc2c(sc3c2C(=O)NC(c2ccc(-c4cccc(Cl)c4)o2)N3)C1 (stereo not drawn)	i	i	i	i	i	2385
Cc1ccc(S(=O)(=O)Nc2ccc(-c3csc(-c4ccccc4)n3)cc2)cc1	2149	i	i	i	i	i
SMILES	SRC3 TRFRET art	PPARg SRC-1 ag	PPARg SRC3 recr	PPARg SRC-2 ag	TR-FRET SRC-2 ct	SRC1 TRFRET art
CCN(CC(=O)Nc1ccc(C(C)=O)cc1)CC(=O)Nc1cccc(OC)c1	i	i	i	i	i	i
CCCCC(CC)Cn1c(N)c(C#N)c2nc3ccccc3nc21 (stereo not drawn)	nt	i	i	i	i	nt
CC1CC(C)(C)NC(=S)N1CCCC(=O)N1CCN(c2ccccc2F)CC1 (stereo not drawn)	i	i	i	i	i	2350
CCOC(=O)Nc1ccccc1C(=O)Nc1cc(C)cc(C)c1	i	i	i	i	i	i
COc1cccc(-c2nn(-c3ccccc3)cc2C(=O)OCC(=O)Nc2ncc(Cl)cc2Cl)c1	3059	i	i	i	2626	2559
Cc1ccc2nc(N3C(=O)C(O)=C(C(=O)c4ccco4)C3c3cccs3)sc2c1 (stereo not drawn)	nt	38.1	64.0	46.7	2260	nt

Source: PubChem BioAssay
